From PubChem
Rtt109 Vps75: C. albicans Rtt109 histone acetyltransferase inhibition. actives 0.16% (n = 330,000). purified Rtt109/Vps75, ThioGlo CoA-SH fluorescence, 4 h. inhibition, % at 34.9 µM. AID 540336. Q5AAJ8;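 active = inhibition of at least 50% in every replicate; inconclusive = best replicate reaches 50% inhibition but some replicates fall short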
Target sequence (Q5AAJ8 whole entry, looked up): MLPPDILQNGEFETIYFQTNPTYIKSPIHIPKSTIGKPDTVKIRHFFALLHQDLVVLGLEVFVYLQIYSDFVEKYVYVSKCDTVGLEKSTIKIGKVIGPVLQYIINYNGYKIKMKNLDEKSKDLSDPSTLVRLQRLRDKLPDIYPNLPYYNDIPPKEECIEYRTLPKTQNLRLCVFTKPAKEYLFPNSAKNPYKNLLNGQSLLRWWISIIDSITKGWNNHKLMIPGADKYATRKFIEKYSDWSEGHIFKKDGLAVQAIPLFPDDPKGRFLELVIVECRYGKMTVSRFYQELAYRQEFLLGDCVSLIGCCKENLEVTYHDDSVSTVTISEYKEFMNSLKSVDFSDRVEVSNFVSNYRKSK
esBAF inh: blocks esBAF chromatin remodeling in mouse ES cells; Bmi1-luciferase knock-in reporter, 24 h; 100% = twice the neutral-well signal; reporter increase, % at 12.5 µM; AID 602393; actives 2% (n = 350,000); in the data active = activation above about 40%; inconclusive = no clear call, values can overlap the other calls;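 also: a rise in the Bmi1 reporter signal indicates esBAF inhibition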
MITF act: increases MITF-driven TRPM1 promoter luciferase signal; SK-MEL-5 TRPM1-promoter luciferase, 24 h; % of positive control, neutral wells = 0; activation, % at 12.5 µM; actives 0.75% (n = 300,000); AID 588334;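 active = mean activation of at least 80% with every replicate also reaching 80%; inconclusive = mean reaches 80% but some replicate falls short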
Wnt act: activators of Wnt/beta-catenin signaling | Wnt/beta-catenin reporter cell assay, activator, plate reader | actives 1.2% (n = 300,000) | activation, % at 9.35 µM | AID 743398; in the data active = activation above about 30%, passing the limit was not always enough; inconclusive = no clear call, values can overlap the other calls
Statin myotox sup: suppressors of simvastatin-induced myotoxicity in C2C12 myotubes | ATP luminescence, 48 h; scaled: DMSO 0, geranylgeraniol control 100 | rescue of ATP level, % at 7.49 µM | actives 0.78% (n = 330,000);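 active = mean ATP rescue above about 67%, or every replicate alone reaching that limit, limit read from the data, passing the limit was not always enough; inconclusive = no clear call, values can overlap the other calls; inactive = mean under the limit and some replicate under it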;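 also: myotubes were challenged with 10 µM simvastatin during compound exposure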
Ring1 derepress: confirmation of esBAF inhibitors: Ring1 de-repression in mouse ESCs. shares compounds with esBAF inh. mouse ESC E14, Ring1 mRNA RT-qPCR fold change. fold change at 33 µM. 550 tested, under 10 active. AID 743176;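 active = Ring1 gene expression raised more than 2-fold over untreated cells in both replicates at either tested dose; inconclusive = only one replicate above 2-fold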;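 also: Ring1 transcript normalised to actin housekeeping signal by TaqMan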
esBAF Fgf4 qPCR: esBAF inhibition confirmed by Fgf4 repression. Fgf4 expression fold change at 33 µM. shares compounds with esBAF inh. actives 4% (n = 550). mouse ESC E14, Fgf4 mRNA qPCR fold change; hits give low values;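 active = Fgf4 expression under 0.8 fold of control in both repeat measurements at one or both tested doses; inconclusive = under 0.8 fold in just a single repeat measurement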;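 also: Fgf4 transcript normalised to actin in duplex TaqMan qPCR; cells exposed to compound for 24 h before lysis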
esBAF Bmi1 qPCR: confirmation of esBAF inhibitors: Bmi1 de-repression in mouse ESCs; mouse ESE14 ES cells, Bmi1 mRNA qPCR fold; hits give high values; shares compounds with esBAF inh; fold change at 33 µM; AID 743180; 550 tested, under 10 active;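 active = Bmi1 expression fold change above 6 at either tested concentration, seen in replicate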;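 also: higher fold means more Bmi1 de-repression and stronger esBAF inhibition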
A549 cytotox: kills or reduces viability of A549 cells. cell viability change % (negative = cytotoxic), % at 25 µM, hits read low. shares compounds with esBAF inh. A549 cytotoxicity, plate reader. AID 743188. 550 tested, under 10 active; call rule not given here
HepG2 cytotox SP: cytotoxicity in HepG2 cells; shares compounds with esBAF inh; plate reader; hits give low values; activity change, negative = inhibition, % at 25 µM; actives 4% (n = 550); in the data active = activity change below about -50%
HEK293 tox SP: kills or reduces viability of HEK293 cells; shares compounds with esBAF inh; HEK293 cytotoxicity, plate reader; activity change, negative = inhibition, % at 25 µM, hits read low; actives 3% (n = 550); in the data active = activity change below about -38%, passing the limit was not always enough
A number is an active result; 0 = inactive; ? = inconclusive; - = not tested or not shown. Rows were chosen to be rich in hits. Some 3.1% of all compounds tested hit in one or more screens of this group.

SMILES	Rtt109 Vps75	esBAF inh	MITF act	Wnt act	Statin myotox sup	Ring1 derepress	esBAF Fgf4 qPCR	esBAF Bmi1 qPCR	A549 cytotox	HepG2 cytotox SP	HEK293 tox SP
O=C(Nc1ccccc1Cl)c1cc(=O)c2ccccc2o1	0	73.1	-	0	0	0	0	0	0	0	0
Nc1cccc(N=[N+]([O-])c2cccc(N)c2)c1	0	76.9	0	0	0	0	0	0	0	0	0
COC(=O)C12CC3CC(C1)CC(n1cnc(Cl)n1)(C3)C2	0	-	0	0	-	-	-	-	-	-	-
CC1CN(C(=O)COC(=O)c2cc(Cl)ccc2[N+](=O)[O-])CC(C)O1 (stereo not given)	0	0	-	0	0	-	-	-	-	-	-
Cc1noc(C)c1NC(=O)Nc1ccc2c(c1)CC(=O)N([C@@H](C)CO)C[C@@H](C)[C@H](CN(C)Cc1ccc3c(c1)OCO3)O2	-	0	-	-	0	-	-	-	-	-	-
O/N=C\c1cnc(N2CCN(c3ccccc3)CC2)s1	0	84.3	?	0	0	0	0	0	0	0	0
C[C@H](CO)N1C[C@H](C)[C@@H](CN(C)C(=O)Nc2cccc3ccccc23)OCCCC[C@H](C)Oc2ccc(NS(=O)(=O)c3ccc(F)cc3)cc2C1=O	-	0	-	-	-	-	-	-	-	-	-
Cc1noc(C)c1NC(=O)N(C)C[C@H]1Oc2c(NC(=O)c3cnccn3)cccc2C(=O)N([C@H](C)CO)C[C@@H]1C	-	0	-	-	0	-	-	-	-	-	-
CCc1nn2c(N)c(/C=C3\C=Nc4ccccc43)c(=O)nc2s1	0	0	0	0	0	-	-	-	-	-	-
c1ccc(-c2nnc3oc(-c4cccs4)nn23)cc1	-	166.4	-	0	0	0	?	0	0	0	0
CCn1c(C)nc2cc(C(=O)NN=Cc3ccccc3OC(F)F)ccc21	0	79.4	90.4	0	0	0	0	0	0	0	0
CSc1cccc(NC(=O)C2CCCN(S(=O)(=O)c3ccc(F)cc3)C2)c1 (stereo not given)	0	0	0	0	-	-	-	-	-	-	-
COc1ccccc1-c1cnc2c(c1)C(=O)N([C@H](C)CO)C[C@@H](C)[C@H](CN(C)CC1CCOCC1)O2	-	0	-	-	0	-	-	-	-	-	-
COc1cc(/C=C2/C(=N)N3N=C(CC(=O)N4CCOCC4)SC3=NC2=O)ccc1OCc1ccc(F)cc1	0	48.0	0	0	0	0	0	0	0	0	0
CC(C)CC#Cc1cnc2c(c1)C(=O)N([C@H](C)CO)C[C@H](C)[C@H](CN(C)Cc1cccc(F)c1)O2	-	0	-	-	0	-	-	-	-	-	-
CN(C)CCCNC(=O)C[C@@H]1CC[C@H]2[C@@H](COC[C@@H](O)CN2Cc2ccc(Cl)c(Cl)c2)O1	-	0	-	-	0	-	-	-	-	-	-
CCC(=O)N1C[C@H](O)COC[C@H]2O[C@H](CC(=O)NCc3cc(F)cc(F)c3)CC[C@@H]21	-	0	-	-	0	-	-	-	-	-	-
Cc1cccc(-c2noc(CCC(=O)N3CCN(c4cc(C)ccc4C)CC3)n2)c1	0	62.9	0	0	0	0	0	0	0	0	0
CCOC(=O)C1=C(C)Nc2ccc(C)cc2S1	0	-	0	0	-	-	-	-	-	-	-
Cc1noc(C)c1S(=O)(=O)N(C)C[C@H]1Oc2ccc(NS(=O)(=O)c3cccs3)cc2C(=O)N([C@@H](C)CO)C[C@H]1C	-	0	-	-	0	-	-	-	-	-	-
O=C(Nc1ccc2c(c1)[C@H]1C[C@H](CC(=O)N3CCCCC3)O[C@@H](CO)[C@H]1O2)NC1CCCC1	-	0	-	-	0	-	-	-	-	-	-
COc1ccc(Cl)cc1C(=O)NNC(=O)c1cccs1	0	54.6	0	0	0	0	0	0	0	0	0
FC(F)Oc1ccccc1/C=N/Nc1nc2ccccc2o1	0	58.9	-	0	0	0	0	0	0	0	0
COc1ccccc1C(=O)NCCC(=O)NC1CCC(C)CC1 (stereo not given)	0	72.8	?	0	0	0	0	0	0	0	0
O=C(Nc1ccc(Nc2ccccc2)cc1)Nc1ccccc1Cl	0	70.2	101.7	0	0	0	0	0	0	0	0
SMILES	Rtt109 Vps75	esBAF inh	MITF act	Wnt act	Statin myotox sup	Ring1 derepress	esBAF Fgf4 qPCR	esBAF Bmi1 qPCR	A549 cytotox	HepG2 cytotox SP	HEK293 tox SP
CC(C)NC(=O)N(C)C[C@H]1Oc2ccc(NC(=O)Cc3cn(C)c4ccccc34)cc2C(=O)N([C@@H](C)CO)C[C@H]1C	-	0	-	-	0	-	-	-	-	-	-
O=C(c1ccccc1)c1ccc2ccccc2c1	0	74.7	0	0	0	0	0	0	0	0	0
C=CCNc1nc(Cl)nc(Nc2ccccc2)n1	0	59.5	0	0	0	0	0	0	0	0	0
CCC(=O)Nc1ccc2c(c1)C(=O)N(C)C[C@H](OC)[C@@H](C)CN(Cc1ccccn1)[C@@H](C)CO2	-	0	-	-	0	-	-	-	-	-	-
CCn1c2ccccc2c2cc(NC(=O)N3CCCCC3)ccc21	-	96.4	-	0	0	0	0	0	0	0	0
C=CCn1c(-c2ccc(N)cc2)nc2ccccc21	0	58.4	0	0	0	0	0	0	0	0	0
COC(=O)c1cc(Cl)cc2c(C)c(C3(O)CCCCC3)[nH]c12	0	0	0	0	0	-	-	-	-	-	-
COc1ccc(-c2cc3ccccc3s2)cc1[C@H]1[C@H]2C=CC[C@@H](C)[C@@H]2C(=O)N1Cc1ccccc1	0	50.2	0	36.9	0	0	0	0	0	0	0
O=C(CCNS(=O)(=O)c1cccs1)N1CCc2ccccc2C1	0	67.8	0	0	0	0	0	0	0	0	0
Cc1cc(=O)oc2cc(NC(=O)c3cccc(F)c3)ccc12	0	68.3	0	0	0	0	0	0	0	0	0
c1ccc2c(c1)Nc1cc3ccccc3cc1O2	0	84.0	0	0	0	0	0	0	0	0	0
C[C@H](CO)N1C[C@H](C)[C@@H](CN(C)S(=O)(=O)c2ccc(Cl)cc2)Oc2ccc(NC(=O)C3CCCCC3)cc2CC1=O	-	0	-	-	0	-	-	-	-	-	-
CN(C)C(=O)[C@@H]1[C@@H](CO)[C@@H]2Cn3c(ccc(-c4ccccc4F)c3=O)[C@H]1N2C	-	0	-	-	0	-	-	-	-	-	-
Cn1cccc1C(=O)OCc1ccc(C(C)(C)C)cc1	0	84.5	-	0	0	0	?	0	0	0	0
O=C(CN1CCN(Cc2ccccc2)CC1)NCc1ccc(Cl)cc1	0	0	-	0	0	-	-	-	-	-	-
Cn1c(/C(C#N)=C(\O)c2ccc(Cl)s2)nc2ccccc21	0	70.3	0	30.4	0	0	?	0	0	0	0
Fc1ccc(SCCc2ccccn2)cc1	0	0	0	0	0	-	-	-	-	-	-
CC(=O)c1c(C)[nH]c(C(=O)OCc2ccc(Br)cc2)c1C	0	63.5	0	0	0	0	0	0	0	0	0
O=C(C[C@@H]1C[C@H]2c3cc(NC(=O)C4CCOCC4)ccc3O[C@H]2[C@@H](CO)O1)NCc1ccccn1	-	0	-	-	0	-	-	-	-	-	-
